# Source: PubChem BioAssay (NCATS)
# Records with an inconclusive call do not appear. Entries that show only a call come without a potency. Active and inactive are the calls of the source. Unless noted, the call rests on the fitted dose curve; in most records, active means well fitted curve in the direction sought with a large enough effect; inconclusive means small, poorly fitted or top-dose-only effect, or another doubt; inactive means no such curve, though single readings can be large; an effect the other way counts as inactive or inconclusive.
# Tests used:
# [1] = target: Thyrotropin-releasing hormone receptor (Homo sapiens) (UniProt P34981); assay: qHTS for Small Molecule Agonists and Allosteric Enhancers of Human TRH Receptor: Validation Screen for Agonists (AID 493127;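 active means calcium activation more than 3 SD above the typical response in the agonist read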;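 further: intracellular calcium rise by fluo-8 fluorescence before TRH EC20 addition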); conditions: TRH receptor agonist cell assay; at 2 µM; stronger effect = higher value
# Method in brief: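 TRHR-expressing cells were plated overnight in serum-containing medium, then loaded with fluo-8 calcium dye at room temperature for 30 min–1.5 h. After a 10 s baseline, compound was pin-transferred and calcium fluorescence (ex 480/em 530) read kinetically for agonist response.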
# [2] = Nrf2 qHTS screen for inhibitors: Validation (AID 493153; active means well fitted inhibition curve with a large enough effect in the main read-out, with a control signal flat, not every such curve was filed as active; further: potency means the concentration at half of the fitted maximal effect); conditions: A549 ARE-Fluc reporter, 18-24 h; Potency: luciferase luminescence; viability change: measured here: cytotoxicity max response; luciferase luminescence, at 46.1 µM (top of the series)
# Method in brief: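 A549 cells carrying an ARE-driven firefly luciferase reporter, in 5% FBS OPTI-MEM, were treated with compounds in concentration-response for 18-24 h at 37°C. Viability was read by CellTiter-Fluor fluorescence, then Nrf2 activity by luciferase luminescence.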
# [3] = qHTS for Inhibitors of Cell Surface uPA Generation: Validation Assay (AID 493164); conditions: mouse cells, plasminogen activation; series mostly up to 38.3 µM;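 further: RAW 264.7 macrophage cells exposed to compound for 18 h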
# Method in brief: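 RAW 264.7, 4000 cells/well, o/n plating; cpd 7-pt 1:5 dilution 2.45 nM–38.3 uM final; 18 h, 37 C/5% CO2; ATP-Lite, 5 s luminescence exposure.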
# [4] = target: Galactokinase (Homo sapiens) (UniProt P51570); assay: qHTS Validation Assay for Inhibitors of Human Galactokinase (GALK) (AID 493189); conditions: purified human GALK enzyme activity, qHTS 7-point titration; series mostly up to 57.5 µM
# Method in brief: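 Luminescence from leftover ATP (Kinase-Glo Plus, 10 min) served as read-out after a 1 h room-temperature reaction of 5 nM GALK, 100 uM galactose and 35 uM ATP at pH8.0.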
# [5] = Validation screen for small molecules that induce DNA re-replication in SW480 colon adenocarcinoma cells (AID 504364); conditions: DNA re-replication phenotype (high-content imaging); series mostly up to 46.1 µM
# Method in brief: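 SW480 cells seeded at 250 per well were exposed to compound or DMSO for 48 hr at 37 C, 5% CO2, then stained with Hoechst for 40 min. DNA content per nucleus was imaged (405 nm ex, 500-530 nm em).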
# [6] = target: Peptidyl-prolyl cis-trans isomerase NIMA-interacting 1 (Homo sapiens) (UniProt Q13526); assay: qHTS Validation Assay to Find Inhibitors of Pin1 (AID 504536; active means well fitted inhibition curve with a large enough effect in the polarisation, with a control signal flat, not every such curve was filed as active; the % refers to the polarisation); conditions: Pin1 fluorescence polarization peptide binding assay; series mostly up to 57.5 µM
# Method in brief: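 Fluorescence polarization competition: compounds (titration) displace HiFluor-488-labeled Pin1-1b peptide from Pin1 (0.3 uM final) in pH 7.5 HEPES buffer with DTT, 10 min at room temperature; %Activity normalized to no-enzyme wells, curves fitted.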
# [7] = target: Phosphoglycerate kinase, glycosomal (Trypanosoma brucei brucei) (UniProt P07378); assay: qHTS Validation Assay to Find Inhibitors of Phosphoglycerate Kinase (AID 504547); conditions: enzymatic PGK inhibition, coupled luminescence read-out; series mostly up to 57.5 µM
# Method in brief: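 Inhibition of the enzyme is judged by a Kinase-Glo Plus luminescent signal following a one-hour incubation at room temperature. Because 1,3-BPG is unstable, it is made in situ by GAPDH at 100nM final; no-PGK wells define the baseline.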
# [8] = target: phosphoglycerate mutase (Leishmania major) (UniProt Q4Q090); assay: qHTS Validation Assay to Find Inhibitors of Phosphoglycerate Mutase (AID 504548); conditions: biochemical enzyme activity; Potency: inhibition qHTS; series mostly up to 57.5 µM;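 further: end-point luminescence from Kinase-GloPlus after the PGAM reaction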
# Method in brief: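 L. major PGAM (1.25nM final) was added to substrate buffer and pinned compound, incubated 45 minutes at room temperature, then Kinase-GloPlus added; luminescence read after 10 minutes. Buffer: 100 mM TEA pH 7.6, 5 mM MgCl2, 0.01% Tween-20.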
# [9] = Inducers of the Endoplasmic Reticulum Stress Response (ERSR) in human glioma: Validation (AID 504836); conditions: human glioma cells, ER stress response reporter; series mostly up to 38.3 µM
# Method in brief: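 ERSR induction read as luciferase luminescence (Bright-Glo, 10 min at room temperature) in stably transfected human U87-MG glioma cells exposed to compounds for 16 h, using GRP78 as sensor.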
# [10] = target: Ubiquitin carboxyl-terminal hydrolase 1 (Homo sapiens) (UniProt O94782); assay: Inhibitors of USP1/UAF1: Pilot qHTS (AID 504865); conditions: purified USP1/UAF1, Ub-rhodamine cleavage fluorescence; series mostly up to 114 µM;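 further: rhodamine fluorescence freed from ubiquitin-rhodamine substrate followed over time; top concentration of the series differs between compounds; nearly all actives have a fitted effect of over 35% in size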
# Method in brief: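 1nM USP1/UAF1 + cpd, 15 min RT; start w/ Ub-Rho 150nM final; kinetic FL 480/540 nm, 6 reads q60 s. Buffer 50mM HEPES pH 7.8, 0.5mM EDTA, 1mM TCEP, 0.01% Tween-20, 0.1 mg/ml BSA.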
# [11] = qHTS for Inhibitors of ATXN expression: Validation of Cytotoxic Assay (AID 588349); conditions: cytotoxicity counter-screen for ATXN expression inhibitors, cell viability; series mostly up to 57.1 µM; further: potency means the concentration at half of the fitted maximal effect
# Method in brief: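 HEK293 cells were dosed with titrated compounds for 72 hr at 37 degrees C. Viability was read by CellTiter Glo luminescence, with intracellular ATP as the marker of cell survival.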
# [12] = qHTS for Inhibitors of ATXN expression: Validation (AID 588378); conditions: cell-based ATXN2 expression reporter assay, luminescence; series mostly up to 57.1 µM; further: nearly all actives have a fitted effect of over 75% in size; further: potency means the concentration at half of the fitted maximal effect
# Method in brief: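 Cells: HEK293-ATXN2-FFLuc, phenol-red free DMEM, 2 h attachment. Compound pin-transfer, 24 h, 37 degrees C, 5% CO2. CellTiter-Fluor 30 min, Ex405/Em525; Bright-Glo 5 min, luminescence 2 s exposure.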
# [13] = target: DNA dC->dU-editing enzyme APOBEC-3G (Homo sapiens) (UniProt Q9HC16); assay: qHTS for inhibitors of Vif-A3G interactions: Validation (AID 588379); conditions: Vif-A3G protein interaction assay; series mostly up to 46.1 µM
# Method in brief: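 HeLa cells stably expressing Vif and A3G-eYFP, 700 cells/well, incubated overnight at 37 deg C, then exposed to compound overnight at 37 deg C. Inhibition of Vif-mediated degradation read as increased yellow fluorescence (Ex 488/Em 500-530) by laser-scanning cytometry.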
# Sequence of phosphoglycerate mutase (Leishmania major) (Q4Q090 1-553): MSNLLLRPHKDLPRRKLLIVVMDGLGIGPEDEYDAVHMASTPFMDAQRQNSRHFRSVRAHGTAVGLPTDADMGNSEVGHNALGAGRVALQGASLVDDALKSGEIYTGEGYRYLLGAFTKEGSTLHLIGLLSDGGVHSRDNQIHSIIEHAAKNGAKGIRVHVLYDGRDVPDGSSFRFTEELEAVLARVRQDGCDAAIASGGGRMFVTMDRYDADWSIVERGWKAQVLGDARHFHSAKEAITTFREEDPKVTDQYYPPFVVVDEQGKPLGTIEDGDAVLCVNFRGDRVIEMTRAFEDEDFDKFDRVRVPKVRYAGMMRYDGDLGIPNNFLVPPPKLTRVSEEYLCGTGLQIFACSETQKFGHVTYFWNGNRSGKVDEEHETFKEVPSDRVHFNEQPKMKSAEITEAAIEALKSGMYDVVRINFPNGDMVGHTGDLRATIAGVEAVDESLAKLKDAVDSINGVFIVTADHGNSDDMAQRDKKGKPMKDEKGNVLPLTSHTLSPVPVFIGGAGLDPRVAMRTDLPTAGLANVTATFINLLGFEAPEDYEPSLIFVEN
# Sequence of Phosphoglycerate kinase, glycosomal (Trypanosoma brucei brucei) (P07378 whole entry, looked up): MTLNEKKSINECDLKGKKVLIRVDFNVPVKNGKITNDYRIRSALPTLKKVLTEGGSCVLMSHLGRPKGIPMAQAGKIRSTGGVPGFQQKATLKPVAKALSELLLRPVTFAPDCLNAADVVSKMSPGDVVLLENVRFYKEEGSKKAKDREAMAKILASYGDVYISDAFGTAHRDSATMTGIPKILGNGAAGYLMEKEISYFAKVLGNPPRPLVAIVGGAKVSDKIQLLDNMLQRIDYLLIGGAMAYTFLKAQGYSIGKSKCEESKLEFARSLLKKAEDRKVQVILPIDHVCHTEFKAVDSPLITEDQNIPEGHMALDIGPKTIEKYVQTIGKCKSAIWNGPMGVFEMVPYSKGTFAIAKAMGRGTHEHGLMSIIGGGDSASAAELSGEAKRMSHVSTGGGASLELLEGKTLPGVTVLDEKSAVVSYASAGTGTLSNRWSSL
# Sequence of Galactokinase (Homo sapiens) (P51570 whole entry, looked up): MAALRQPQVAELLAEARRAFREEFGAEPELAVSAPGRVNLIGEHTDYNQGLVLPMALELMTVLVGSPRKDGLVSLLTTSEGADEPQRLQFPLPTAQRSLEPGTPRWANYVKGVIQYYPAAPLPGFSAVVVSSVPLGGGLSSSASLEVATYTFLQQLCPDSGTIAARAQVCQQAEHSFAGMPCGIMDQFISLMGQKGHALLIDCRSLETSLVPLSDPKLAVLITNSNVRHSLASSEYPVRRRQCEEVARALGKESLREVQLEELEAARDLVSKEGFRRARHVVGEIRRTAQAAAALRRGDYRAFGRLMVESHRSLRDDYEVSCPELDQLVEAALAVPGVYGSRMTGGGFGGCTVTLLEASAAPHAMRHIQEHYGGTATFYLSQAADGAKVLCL
# Sequence of Thyrotropin-releasing hormone receptor (Homo sapiens) (P34981 whole entry, looked up): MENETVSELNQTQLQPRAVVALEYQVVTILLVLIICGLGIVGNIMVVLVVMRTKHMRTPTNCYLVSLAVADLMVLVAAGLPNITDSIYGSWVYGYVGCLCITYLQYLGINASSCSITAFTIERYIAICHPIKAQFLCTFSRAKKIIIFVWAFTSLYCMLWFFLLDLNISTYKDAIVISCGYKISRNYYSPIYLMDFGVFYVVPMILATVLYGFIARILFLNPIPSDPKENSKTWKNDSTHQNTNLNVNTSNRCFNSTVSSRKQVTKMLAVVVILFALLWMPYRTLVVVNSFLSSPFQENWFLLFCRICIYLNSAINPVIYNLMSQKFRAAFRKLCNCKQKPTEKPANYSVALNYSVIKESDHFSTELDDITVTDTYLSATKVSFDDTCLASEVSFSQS
# Sequence of Ubiquitin carboxyl-terminal hydrolase 1 (Homo sapiens) (O94782 whole entry, looked up): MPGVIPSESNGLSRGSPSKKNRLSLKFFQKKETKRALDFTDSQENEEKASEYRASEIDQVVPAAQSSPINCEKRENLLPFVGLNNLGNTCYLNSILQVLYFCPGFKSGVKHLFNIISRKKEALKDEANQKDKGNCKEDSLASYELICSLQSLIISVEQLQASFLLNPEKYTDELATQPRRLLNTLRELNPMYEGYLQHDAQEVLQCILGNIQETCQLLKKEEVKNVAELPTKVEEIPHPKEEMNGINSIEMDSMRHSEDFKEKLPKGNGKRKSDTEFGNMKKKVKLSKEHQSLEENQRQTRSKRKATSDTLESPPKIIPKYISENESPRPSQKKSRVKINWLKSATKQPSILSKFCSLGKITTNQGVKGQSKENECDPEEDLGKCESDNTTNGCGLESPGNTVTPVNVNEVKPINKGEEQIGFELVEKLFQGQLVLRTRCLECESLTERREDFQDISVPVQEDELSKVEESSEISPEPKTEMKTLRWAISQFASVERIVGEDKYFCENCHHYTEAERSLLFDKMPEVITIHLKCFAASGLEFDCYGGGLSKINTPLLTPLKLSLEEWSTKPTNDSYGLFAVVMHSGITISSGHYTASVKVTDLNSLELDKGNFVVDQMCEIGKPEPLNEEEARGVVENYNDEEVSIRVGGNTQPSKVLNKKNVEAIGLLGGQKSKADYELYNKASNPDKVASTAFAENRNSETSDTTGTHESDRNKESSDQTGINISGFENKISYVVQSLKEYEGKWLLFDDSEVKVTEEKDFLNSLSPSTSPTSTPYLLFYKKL
# Sequence of Peptidyl-prolyl cis-trans isomerase NIMA-interacting 1 (Homo sapiens) (Q13526 whole entry, looked up): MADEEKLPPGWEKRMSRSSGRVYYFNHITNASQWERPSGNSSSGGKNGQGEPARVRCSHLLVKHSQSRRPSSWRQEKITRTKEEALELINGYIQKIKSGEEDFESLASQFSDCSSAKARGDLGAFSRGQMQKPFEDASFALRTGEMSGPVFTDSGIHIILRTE
# Sequence of DNA dC->dU-editing enzyme APOBEC-3G (Homo sapiens) (Q9HC16 whole entry, looked up): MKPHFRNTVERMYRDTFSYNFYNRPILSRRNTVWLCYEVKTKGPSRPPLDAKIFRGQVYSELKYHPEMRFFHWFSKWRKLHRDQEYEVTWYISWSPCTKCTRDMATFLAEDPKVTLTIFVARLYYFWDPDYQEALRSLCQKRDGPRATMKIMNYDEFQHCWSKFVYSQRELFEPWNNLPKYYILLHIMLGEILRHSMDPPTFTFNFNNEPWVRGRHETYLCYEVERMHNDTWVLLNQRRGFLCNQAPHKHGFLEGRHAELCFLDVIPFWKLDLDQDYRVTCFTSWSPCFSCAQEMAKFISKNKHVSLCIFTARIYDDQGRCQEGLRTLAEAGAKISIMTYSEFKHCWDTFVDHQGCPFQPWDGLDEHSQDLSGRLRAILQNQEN
Compound,activation [1],Potency [2],viability change [2] [%],outcome [3],outcome [4],Potency [5],Potency [6],Potency [7],Potency [8],outcome [9],Potency [10],Potency [11],Potency [12],outcome [13]
NNC(=O)c1ccc(O)cc1,0.375% (inactive),inactive,6.63,inactive,inactive,inactive,inactive,inactive,inactive,inactive,inactive,inactive,inactive,–
Oc1ccc2c3c1O[C@H]1c4oc5ccccc5c4C[C@@]4(O)C(C2)N(CC2CC2)CCC314 (some centres undefined),1.94% (inactive),inactive,-2.78,inactive,inactive,inactive,inactive,inactive,–,inactive,–,–,–,–
CC(=O)NBr,-0.0625% (inactive),inactive,1.41,inactive,inactive,inactive,inactive,–,–,inactive,inactive,inactive,inactive,–
COc1ccc2[nH]cc(CCN)c2c1,-2.62% (inactive),inactive,0.303,inactive,inactive,inactive,inactive,–,inactive,inactive,inactive,inactive,inactive,–
C/C(O)=C(\C#N)C(=O)Nc1cc(Br)ccc1Br,0.0625% (inactive),–,–,inactive,inactive,inactive,inactive,inactive,inactive,inactive,–,inactive,inactive,–
Nc1ccc(CCN2CCN(c3cccc(C(F)(F)F)c3)CC2)cc1,2.19% (inactive),inactive,0.0372,inactive,inactive,inactive,inactive,–,–,inactive,inactive,inactive,–,–
OC1CCCCC1N1CCC(c2ccccc2)CC1 (centres undefined),-3.5% (inactive),inactive,-3.18,inactive,inactive,inactive,inactive,–,inactive,inactive,inactive,inactive,inactive,–
NC(N)=NOCC[C@H](N)C(=O)O,-0.375% (inactive),–,–,inactive,inactive,inactive,inactive,inactive,inactive,inactive,inactive,–,inactive,inactive
Cc1[nH]c2ccc(O)cc2c1CCN,0.812% (inactive),–,–,inactive,inactive,inactive,inactive,inactive,inactive,inactive,inactive,inactive,inactive,inactive
COc1ccc(OC)c(C(O)C(C)N)c1 (centres undefined),1.12% (inactive),–,–,inactive,inactive,inactive,inactive,inactive,inactive,inactive,inactive,inactive,inactive,–
Ic1ccccc1CNC1C2CCN(CC2)C1C(c1ccccc1)c1ccccc1 (centres undefined),2.31% (inactive),–,–,inactive,inactive,inactive,inactive,inactive,inactive,inactive,inactive,25.1 µM (active),12.6 µM (active),–
NCC(CP(=O)(O)O)c1ccc(Cl)cc1 (centres undefined),0.5% (inactive),–,–,inactive,inactive,inactive,inactive,inactive,inactive,inactive,inactive,inactive,inactive,–
CC(C)NP(=O)(NC(C)C)OP(=O)(NC(C)C)NC(C)C,-2.75% (inactive),inactive,0.686,inactive,inactive,–,inactive,–,inactive,inactive,inactive,inactive,inactive,–
Clc1ccc(N2CC3CCC(C2)N3)nn1,1.19% (inactive),–,–,inactive,inactive,inactive,inactive,inactive,inactive,inactive,inactive,inactive,inactive,–
C[N+](C)(C)CC#CCOC(=O)Nc1cccc(Cl)c1,0.875% (inactive),inactive,-2.28,inactive,inactive,inactive,inactive,–,–,inactive,inactive,inactive,inactive,–
NC(=O)c1cc(N2CC2)c([N+](=O)[O-])cc1[N+](=O)[O-],0.0625% (inactive),–,–,inactive,inactive,inactive,inactive,inactive,inactive,inactive,inactive,inactive,inactive,–
NCCc1ccc(S(=O)(=O)F)cc1,1.25% (inactive),–,–,inactive,inactive,inactive,inactive,inactive,inactive,inactive,inactive,inactive,inactive,–
NC(Cc1ccc(N(CCCl)CCCl)cc1)C(=O)O (centres undefined),-0.125% (inactive),–,–,inactive,inactive,inactive,inactive,inactive,inactive,inactive,inactive,inactive,–,–
C=CCN1CC[C@]23c4c5ccc(O)c4O[C@@H]2/C(=N/N=C2\CC[C@@]4(O)C6Cc7ccc(O)c8c7[C@@]4(CCN6CC=C)[C@@H]2O8)CC[C@@]3(O)C1C5,2.38% (inactive),inactive,-1.45,inactive,inactive,inactive,–,inactive,inactive,inactive,inactive,–,20 µM (active),–
CCCN1CC[C@@H]2c3cc(O)ccc3CC[C@@H]21,-5.31% (inactive),inactive,9.01,inactive,inactive,inactive,inactive,–,–,inactive,inactive,inactive,inactive,–
O=S1(=O)N(CCN2CC=C(c3c[nH]c4cc(F)ccc34)CC2)c2cccc3c2N1CCC3,52.8% (active),23.1 µM (active),-15.7,inactive,inactive,–,inactive,–,inactive,inactive,inactive,–,–,–
